Here are results for 40 compounds from PubChem BioAssay (NCI).

This is part of a sample that, as a whole, favours compounds with a hit. Of some 83,000 tested, about 20% had one in any assay.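 Percent growth is the endpoint: 0 to 100 indicates growth inhibition (40 means 60% inhibition), 0 means no net growth, and negative values indicate cell death.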 Active and inactive are the calls of the source.

This test deals with SK-MEL-5 melanoma. The test is described as follows: NCI-60 one-dose screen, 48 h (100 = growth as untreated, 0 = no growth, -100 = all killed). Particulars: 10 µM unless noted. The method, then:
Growth inhibition of the SK-MEL-5 human tumor cell line is measured as a screen for anti-cancer activity. Cells are grown in 96 well plates and exposed to the test compound for 48 hours. Compounds are tested at a single concentration, which is 10^-5 M for most compounds. The reported endpoint is percent growth (GI% or GIPRCNT), where numbers from 0 - 100% represent growth inhibition, and numbers from -100% - 0 represent cell death. For example, a value of 40 represents 60% growth inhibition. A value of 0 means no net growth occurred over the course of the experiment. A value of -40 indicates 40% of cells at the beginning of the experiment died by the end of the experiment. A value of -100 means all cells are dead at the end of the experiment.
NCI-60 Human Tumor Cell Lines Screen was performed using the standard one-dose NCI protocol, which is described in more detail at https://dtp.cancer.gov/discovery_development/nci-60/default.htm.
Compounds with GIPRCNT values below 10 were considered active. Activity score was based on GIPRCNT using the following formula: […]
Score is 0 for GIPRCNT values of 100 or above, 50 for GIPRCNT values of 0, and 100 for GIPRCNT values of -100.
In the case of `O=C(NCCN1CCOCC1)Nc1ccc(-c2cc3c(Nc4ccc(Oc5cccc(C(F)(F)F)c5)c(Cl)c4)ncnc3s2)cc1`, the growth is -90.9% (active).
Then `Cn1cc(C(=O)c2nc(-c3c[nH]c4ccc(Br)cc34)no2)c2cc(F)ccc21`, with 83.8% (inactive); and `COc1ccc(-c2nc3ccc(-c4nc5ccc(N6CCN(c7ccc(F)cc7)CC6)cc5[nH]4)cc3[nH]2)cc1OC`, with 65.6% (inactive).
Regarding `COCCNc1ccc2c3c(cccc13)C(=O)N(CCN(C)C)C2=O`, the growth was -33.5% (active).
As for `Cc1cc(NS(=O)(=O)c2ccc(-c3cnc(C4CC4)o3)cc2)ccc1Cl`, the growth was 24.8% (inactive).
To `CC(=O)O[C@H]1CC[C@]2(C)[C@H]3CC=C4[C@@H]5CC(C)(C)CC[C@]5(C(=O)NCCNCCN)CC[C@@]4(C)[C@]3(C)CC[C@H]2C1(C)C` belongs 71.4% (inactive); to `C=CCSSc1ncnc2c1ncn2C1OC(CO)C(O)C1O` (stereo not given), 61.1% (inactive).
As to `COc1cccc(-c2nc3sccn3c2-c2ccnc(NCCNS(=O)(=O)c3ccc(F)cc3)c2)c1`, the growth was -53.1% (active).
Take `CCN(CC)c1ccc(-c2cc(-c3cc(OC)c(OC)c(OC)c3)nc(N3CCOCC3)c2C#N)cc1`: the growth was -83.3% (active).
Turning to `O=C(/C=C/c1ccccc1)c1ccc(O)c(CN2CCN(c3cc4c(cc3F)c(=O)c(C(=O)O)cn4C3CC3)CC2)c1`, the growth was -42.1% (active).
Then `Cc1cc2nc3[nH]c4ccccc4c3nc2cc1C`, with 88.9% (inactive); and `CN(C)[C@@H]1C(=O)C(C(=O)NCc2nc3[nH]cnc(=S)c3[nH]2)=C(O)[C@@]2(O)C(=O)C3=C(O)c4c(O)cccc4[C@@](C)(O)[C@H]3C[C@@H]12`, with 75.5% (inactive).
`COc1ccc(-c2nc3cc(C(=O)Nc4cc(OC)c(OC)c(OC)c4)ccc3n2C2CCCCC2)cc1`: the growth is 77.8% (inactive).
Then `N#Cc1c(N)n(CCNC(=O)c2ccccc2)c2nc3ccccc3nc12`, with 132% (inactive).
Regarding `CCOC(=O)c1csc(NC(=O)COc2cccc(/C=C3\CSc4ccccc4C3=O)c2)n1`, the growth was 54.5% (inactive).
With `N#CCCN=Nc1c(O)[nH]c2ccc([N+](=O)[O-])cc12`, the growth was 99.2% (inactive).
For `C=CC(=O)Nc1cccc(Nc2nc(SC)nc(-c3cccc([N+](=O)[O-])c3)c2C#N)c1`, the growth was 55.2% (inactive).
Then `CCCc1cc(=O)n2c(C(=O)Nc3ccc(F)cc3)c(C(=O)Nc3ccc(F)cc3)sc2n1`, with 82.8% [30 µM] (inactive); and `CN(C)CCN1C(=O)c2cccc3c(N)ccc(c23)C1=O`, with -21.8% (active).
`COc1ccc(C(=O)COc2cccc(/C=C3\CSc4ccccc4C3=O)c2)cc1`: the growth was -75.8% (active).
As for `Fc1ccc2[nH]cc(SSc3c[nH]c4ccc(F)cc34)c2c1`, the growth is 70% (inactive).
To `COc1ccc(-c2nc3ccc(-c4nc5ccc(N6CCN(C)CC6)cc5[nH]4)cc3[nH]2)cc1OC` belongs 26.3% (inactive); to `Cc1cc2nc(NC(=O)CN3CCN(CCN4C(=O)c5cccc6cccc(c56)C4=O)CC3)sc2cc1C`, 77% (inactive).
Then `CCOC(=O)n1cc(-c2nonc2-c2cn(C)c3ncccc23)c2cc(F)ccc21`, with 81.5% (inactive); and `Cn1cc(-c2nonc2-c2c[nH]c3ccccc23)c2cccnc21`, with 26.3% (inactive); and `CC(C)(C)c1cc(C(C)(C)C)cc(S(=O)(=O)Nc2cc3ccccc3cc2C(=O)NCCN)c1`, with 81.1% (inactive).
With `O=C1Nc2ccc(Br)cc2C12Oc1ccccc1C1CC(c3ccc(F)cc3)=NN12` (stereo not given), the growth is 93.3% (inactive).
`CCOc1cc2c(cc1OCC)C(c1cc(OC)c(O)cc1Cl)NCC2` (stereo not given): the growth is 88.6% (inactive).
In the case of `CCOC(=O)c1sc2nc(-c3cccc(O)c3)nc(N3CCOCC3)c2c1C`, the growth was 52.7% (inactive).
As for `COc1ccc(NC2=C(Sc3nc(C)cc(C)n3)C(=O)N(Cc3ccccc3)C2=O)cc1Cl`, the growth was 57.9% [30 µM] (inactive).
Then `COc1ccc(S(=O)(=O)N2CC3(COC3)C2)cc1NC(=O)c1[nH]c(C)c2c1CCCCC2=O`, with 46.5% (inactive).
As for `O=c1nc2oc3ccc4ccccc4c3cc-2s1`, the growth was 10.8% (inactive).
`C#CCOc1ccc2ncnc(N3CCN(C(=O)CCl)CC3)c2c1`: the growth was 57.7% [8.25 µM] (inactive).
To `COc1cccc(/C=C2\SC(=Nc3ccc(NC(C)=O)cc3)NC2=O)c1OC` belongs 96.2% (inactive).
`COc1cccc(-c2nc3sccn3c2-c2ccnc(NCCNS(=O)(=O)c3ccccc3)c2)c1`: the growth was -39.3% (active).
To `O=C1c2cc3c(cc2-c2c1c1cc(F)c(F)cc1c(=O)n2CCCn1ccnc1)OCO3` belongs -74.9% (active); to `Cn1c(NCCc2ccc(O)c(O)c2)nc2c1c(=O)n(Cc1ccc(Br)cc1)c(=O)n2C`, 57.6% (inactive); to `COc1cccc(-c2nn(C(C)(C)C)cc2-c2ccnc(NCCCNS(=O)(=O)c3ccc(C)cc3)c2)c1`, 100% (inactive).
In the case of `C=C(C)[C@@H]1CC[C@]2(C(=O)OC)CC[C@]3(C)[C@H](CC[C@@H]4[C@@]5(C)C/C(=C/c6ccc(OC)cc6)C(=O)C(C)(C)[C@@H]5CC[C@]43C)[C@@H]12`, the growth is 95.8% (inactive).
To `COc1ccc(C(=O)COc2ccc(/C=C3\COc4ccc(OC)cc4C3=O)cc2)cc1` belongs 74.2% (inactive).
